Experiment [1] is described as follows: Nuclear factor erythroid 2-related factor 2/antioxidant responsive element (Nrf2/ARE) small molecule agonists: qHTS cell viability counter screen in human keratinocytes (AID 1919968; active means well fitted curve in the direction sought with a large enough effect in the repeat runs; an effect the other way counts as inactive or inconclusive; further: nearly all actives have a fitted effect of over 55% in size; further: potency means the concentration at half of the fitted maximal effect). In outline:
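Fluorescence read-out from CellTiter-Fluor after 1 h at 37 C. Wells held HaCaT-derived ARE-luciferase reporter cells (1,500/well) treated 23 h with DMSO-dissolved compounds. Run in the same wells as the luciferase agonist read.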
For orientation: qHTS replaces the single test concentration by a dilution series.

Experiment [2] can be described thus: Nuclear factor erythroid 2-related factor 2/antioxidant responsive element (Nrf2/ARE) small molecule agonists: luciferase reporter gene qHTS assay in human keratinocytes (AID 1919969; further: nearly all actives have a fitted effect of over 35% in size; further: potency means the concentration at half of the fitted maximal effect). (In general: In a reporter assay the amount or activity of a reporter protein is the signal.)
For experiment [3], the target named is KiSS-1 receptor (Homo sapiens) (UniProt Q969F8). Briefly: Human kisspeptin (KISS1R) small molecule agonists, calcium flux assay in KISS1R-HEK293 cells (AID 1920064; active means well fitted curve in the direction sought with a large enough effect in the repeat runs; an effect the other way counts as inactive or inconclusive). In outline: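 Calcium flux read-out: kinetic fluorescence at Ex/Em=480/540, 1 s intervals over 3 min, after pin-tool compound addition to dye-loaded KISS1R-HEK293 cells. Fifteen concentrations, triplicates.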
Sequence of KiSS-1 receptor (Homo sapiens) (Q969F8 whole entry, looked up): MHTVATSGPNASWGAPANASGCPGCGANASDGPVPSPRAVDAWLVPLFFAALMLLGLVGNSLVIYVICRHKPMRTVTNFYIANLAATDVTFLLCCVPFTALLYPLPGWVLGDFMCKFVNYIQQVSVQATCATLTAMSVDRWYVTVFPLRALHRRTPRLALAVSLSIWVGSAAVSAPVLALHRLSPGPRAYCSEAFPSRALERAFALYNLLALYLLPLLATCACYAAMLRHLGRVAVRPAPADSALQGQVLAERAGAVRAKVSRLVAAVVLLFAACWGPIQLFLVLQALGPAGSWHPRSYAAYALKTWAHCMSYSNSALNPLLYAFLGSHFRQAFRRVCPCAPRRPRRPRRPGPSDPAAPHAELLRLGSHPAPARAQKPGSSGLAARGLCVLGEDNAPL
For orientation: A change in cytosolic calcium serves as a functional read-out for many receptors and channels.

Experiment [4] can be described thus: G protein-coupled receptor (GPCR) small molecule agonists, calcium flux assay: HEK293 wild type cell line counter screen (AID 1920065). In outline: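 Agonist mode; 18 h seeding at 37 C, 1 h dye load at 37 C; compounds pinned from DMSO, ATP as positive control; kinetic fluorescence 480/540 nm, 3 min, 1 s reads; 15 concentrations, triplicate.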
A short description of experiment [5]: p53 small molecule agonists, cell-based qHTS assay with human liver microsomes (AID 1963577). The method in brief:
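Compounds act here after metabolic activation: human liver microsomes and NADPH, both at 0.5 mg/mL final, were co-added to p53RE-bla cells. Incubation ran 16 h at 37 C, followed by LiveBLAzer detection.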

Experiment [6] in a line: p53 small molecule agonists, cell-based qHTS assay with rat liver microsomes (AID 1963578). In outline:
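Read-out is beta-lactamase reporter fluorescence (LiveBLAzer, 2 h, room temperature, dark) in p53RE-bla cells treated 16 h at 37 C with compound, rat liver microsomes and NADPH, both 0.5 mg/mL final.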

A short description of experiment [7]: p53 small molecule agonists, cell-based qHTS assay with human liver microsomes: qHTS cell viability counter screen (AID 1963579). Further: nearly all actives have a fitted effect of over 45% in size. Further: potency means the concentration at half of the fitted maximal effect. In outline: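 Cells carrying the p53 response-element beta-lactamase reporter are treated for 16 h at 37 C with test compounds in the presence of human liver microsomes and NADPH (both 0.5 mg/mL final); ATP-based CellTiter-Glo luminescence then reports viability.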

A short description of experiment [8]: p53 small molecule agonists, cell-based qHTS assay with rat liver microsomes: qHTS cell viability counter screen (AID 1963580). Further: nearly all actives have a fitted effect of over 45% in size. Further: potency means the concentration at half of the fitted maximal effect. In outline: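 Rat liver microsome (0.5 mg/mL final) and NADPH (0.5 mg/mL final) co-incubation with compounds for 16 h at 37 C on HCT-116 p53RE-bla cells; cytotoxicity taken from intracellular ATP luminescence.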
Experiment [9] has as its target 5-hydroxytryptamine receptor 2A (Homo sapiens) (UniProt P28223). Briefly: 5-hydroxytryptamine receptor 2A (HTR2A) small molecule antagonists, cell-based qHTS assay (AID 1963586). Further: nearly all actives have a fitted effect of over 45% in size. In outline:
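CHO cells stably expressing human HTR2A were plated for 18 h at 37 C, then loaded with calcium dye for 1 h. Compounds were preincubated 5 min at room temperature before DOI (4 nM solution) was added. Kinetic fluorescence was read for 3 min.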

Experiment [10] shares this target. The experiment in a line: 5-hydroxytryptamine receptor 2A (HTR2A) small molecule agonists, cell-based qHTS assay (AID 1963587). Further: nearly all actives have a fitted effect of over 30% in size. Further: potency means the concentration at half of the fitted maximal effect. The method in brief: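 Kinetic calcium-flux fluorescence (2 min, 1 sec intervals) after compound addition in agonist mode. HTR2A-CHO cells were cultured 18 h, then dye-loaded 1 h at 37 C.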
In experiment [11] the target is Muscarinic acetylcholine receptor M1 (Homo sapiens) (UniProt P11229). Briefly: Cholinergic receptor muscarinic 1 (CHRM1) small molecule antagonists, cell-based qHTS assay (AID 1963588). Further: nearly all actives have a fitted effect of over 40% in size. Further: potency means the concentration at half of the fitted maximal effect. In outline:
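Compounds were tested at 15 concentrations in three independent runs. Dye-loaded CHRM1-CHO cells were exposed 5 min at room temperature before stimulation by acetylcholine added at 50nM. Intracellular calcium was read kinetically on FDSS for 3 min.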

For experiment [12] the target is unchanged. The experiment in a line: Cholinergic receptor muscarinic 1 (CHRM1) small molecule agonists, cell-based qHTS assay (AID 1963589). Further: nearly all actives have a fitted effect of over 35% in size. In outline: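 Calcium flux read-out: kinetic fluorescence at 1 sec intervals after pin-tool compound addition to dye-loaded CHRM1-CHO cells (human M1). Agonist mode; 15 concentrations tested in triplicate independent runs.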

The nature of experiment [13]: cAMP Responsive Elements (CRE) small molecule agonists, cell-based qHTS assay (AID 1963590). The method in brief: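 Beta-lactamase reporter readout: LiveBLAzer B/G FRET substrate, 2 h at room temperature, added after 3 h compound treatment of CRE-bla HEK 293T cells at 37 C/5% CO2.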
The nature of experiment [14]: cAMP Responsive Elements (CRE) small molecule antagonists, cell-based qHTS assay (AID 1963591; active means well fitted inhibition curve with a large enough effect in the signal ratio in the repeat runs, not every such curve was filed as active; the % refers to the signal ratio). In outline:
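HEK293T CRE-bla; 18 h preincubation; compound pin-transfer; NKH477 0.25 uM final, 3 h, 37 C; LiveBLAzer FRET substrate 2 h RT.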

The target of experiment [15] is D(2) dopamine receptor (Homo sapiens) (UniProt P14416). Briefly: Dopamine D2 receptor (DRD2) small molecule agonists, cell-based qHTS assay (AID 1963594). Further: nearly all actives have a fitted effect of over 35% in size. In outline:
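cAMP accumulation in DRD2-HEK293 cells measured by HTRF after 1 h detection; compounds added 10 min before NKH477 (200nM […]) forskolin-analogue stimulation, 30 min at room temperature, with Ro20-1724 present at 0.1 mM final.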

Experiment [16] shares this target. The experiment in a line: Dopamine D2 receptor (DRD2) small molecule antagonists, cell-based qHTS assay (AID 1963595; active means well fitted inhibition curve with a large enough effect in the signal ratio in the repeat runs, with a control signal flat; the % refers to the signal ratio; further: potency means the concentration at half of the fitted maximal effect). In outline: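 DRD2-HEK293; 0.1 mM Ro20-1724; cpd 10 min RT; NKH477 200 nM + quinpirole 12 nM, 30 min RT; HTRF cAMP (cAMP-d2/anti-cAMP cryptate), 665/620 nm ratio after 1 h.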
Experiment [17] in a line: p53 small molecule agonists, cell-based qHTS assay: qHTS cell viability counter screen (AID 1963581). Further: nearly all actives have a fitted effect of over 45% in size. Further: potency means the concentration at half of the fitted maximal effect. In outline: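 Cytotoxicity read-out: ATP-based luminescence (CellTiter-Glo, 30 min RT) measured in the same wells as the p53 reporter assay, HCT-116 p53RE-bla cells, 16 h compound exposure at 37 C.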
Experiment [18] is described as follows: p53 small molecule agonists, cell-based qHTS assay (AID 1963582; active means well fitted activation curve with a large enough effect in the signal ratio in the repeat runs, not every such curve was filed as active; the % refers to the signal ratio). In outline: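 Fluorescence intensity read-out of a beta-lactamase reporter under a p53 response element. Cells were exposed to DMSO-dissolved compounds for 16 h at 37 C, then developed with FRET substrate for 2 h at RT.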
Experiment [19] has as its target Beta-2 adrenergic receptor (Homo sapiens) (UniProt P07550). Briefly: Adrenergic beta2 receptor (ADRB2) small molecule antagonists, cell-based qHTS assay (AID 1963592). Further: series mostly up to about 92 µM; nearly all actives have a fitted effect of over 50% in size. In outline: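 Assay format: CHO-ADRB2 cells, 18-20hr seeding at 37C/5% CO2, then compound plus 1nM isoproterenol agonist mix for 0.5hr RT. Homogeneous time-resolved fluorescence cAMP detection after 1hr, expressed as 665/615 nm ratio.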

The target in experiment [20] is Gonadotropin-releasing hormone receptor (Homo sapiens) (UniProt P30968). The experiment in a line: Human gonadotropin-releasing hormone receptor (GnRHR) small molecule agonists, calcium flux assay in GnRHR-HEK293 cells (AID 1920063). Further: nearly all actives have a fitted effect of over 35% in size. In outline: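 Calcium-dye fluorescence, Ex/Em=480/540, recorded every 1 sec over 3 min after compound addition to GnRHR-HEK293 cells. Cells had been seeded 18 hours earlier and dye-loaded for 1 hour at 37 C. Fifteen concentrations, triplicates.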
Sequence of Gonadotropin-releasing hormone receptor (Homo sapiens) (P30968 whole entry, looked up): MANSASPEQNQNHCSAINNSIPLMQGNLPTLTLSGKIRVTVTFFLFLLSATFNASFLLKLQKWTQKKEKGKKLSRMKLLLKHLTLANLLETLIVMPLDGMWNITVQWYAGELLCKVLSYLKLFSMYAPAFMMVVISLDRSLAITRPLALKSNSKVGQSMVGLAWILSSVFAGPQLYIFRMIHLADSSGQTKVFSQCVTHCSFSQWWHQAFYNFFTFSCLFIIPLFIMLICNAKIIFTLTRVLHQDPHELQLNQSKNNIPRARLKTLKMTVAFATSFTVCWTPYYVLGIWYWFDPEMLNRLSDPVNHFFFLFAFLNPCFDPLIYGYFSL

Each structure is given as a SMILES string. Values without a mark were called inactive. Records with an inconclusive call do not appear. Active and inactive are the calls of the source. Unless noted, the call rests on the fitted dose curve.
On the % scale 0 is the no-effect control and ±100 the full control effect.

Sequence of 5-hydroxytryptamine receptor 2A (Homo sapiens) (P28223 whole entry, looked up): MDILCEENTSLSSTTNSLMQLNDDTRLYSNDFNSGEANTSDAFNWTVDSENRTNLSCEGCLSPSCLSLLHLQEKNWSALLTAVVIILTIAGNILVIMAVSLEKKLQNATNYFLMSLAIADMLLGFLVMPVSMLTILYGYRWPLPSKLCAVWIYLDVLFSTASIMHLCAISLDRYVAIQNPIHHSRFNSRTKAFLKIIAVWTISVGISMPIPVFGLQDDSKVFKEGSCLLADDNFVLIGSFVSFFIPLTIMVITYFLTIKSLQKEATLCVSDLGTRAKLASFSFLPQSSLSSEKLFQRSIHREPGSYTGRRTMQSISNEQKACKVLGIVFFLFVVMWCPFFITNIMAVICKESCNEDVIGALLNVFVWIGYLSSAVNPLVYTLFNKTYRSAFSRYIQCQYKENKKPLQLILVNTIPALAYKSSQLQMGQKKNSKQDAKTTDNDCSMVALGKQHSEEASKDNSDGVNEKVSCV
Sequence of Beta-2 adrenergic receptor (Homo sapiens) (P07550 whole entry, looked up): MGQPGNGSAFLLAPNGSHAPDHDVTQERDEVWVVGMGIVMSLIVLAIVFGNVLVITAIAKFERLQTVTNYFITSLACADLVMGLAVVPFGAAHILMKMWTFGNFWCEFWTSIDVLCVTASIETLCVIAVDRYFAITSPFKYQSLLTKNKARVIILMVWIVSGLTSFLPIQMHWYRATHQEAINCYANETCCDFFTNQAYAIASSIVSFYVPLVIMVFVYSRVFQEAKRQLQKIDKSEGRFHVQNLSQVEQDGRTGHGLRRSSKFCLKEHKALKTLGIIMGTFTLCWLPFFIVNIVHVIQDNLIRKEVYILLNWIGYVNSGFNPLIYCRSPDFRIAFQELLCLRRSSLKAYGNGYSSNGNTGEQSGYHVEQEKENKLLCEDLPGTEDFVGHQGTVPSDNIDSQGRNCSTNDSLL
Sequence of Muscarinic acetylcholine receptor M1 (Homo sapiens) (P11229 whole entry, looked up): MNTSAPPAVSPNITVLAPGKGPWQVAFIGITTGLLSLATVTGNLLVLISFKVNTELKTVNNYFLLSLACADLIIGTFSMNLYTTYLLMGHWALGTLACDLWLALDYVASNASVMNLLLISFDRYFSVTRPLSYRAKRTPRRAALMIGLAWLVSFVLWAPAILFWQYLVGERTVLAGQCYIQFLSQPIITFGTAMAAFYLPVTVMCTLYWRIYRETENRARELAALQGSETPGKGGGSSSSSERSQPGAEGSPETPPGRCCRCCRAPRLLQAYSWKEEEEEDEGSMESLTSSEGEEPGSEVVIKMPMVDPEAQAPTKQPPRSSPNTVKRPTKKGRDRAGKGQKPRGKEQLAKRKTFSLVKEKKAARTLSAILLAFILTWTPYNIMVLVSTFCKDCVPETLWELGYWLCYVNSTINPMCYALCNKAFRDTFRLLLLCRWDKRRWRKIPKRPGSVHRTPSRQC
Sequence of D(2) dopamine receptor (Homo sapiens) (P14416 whole entry, looked up): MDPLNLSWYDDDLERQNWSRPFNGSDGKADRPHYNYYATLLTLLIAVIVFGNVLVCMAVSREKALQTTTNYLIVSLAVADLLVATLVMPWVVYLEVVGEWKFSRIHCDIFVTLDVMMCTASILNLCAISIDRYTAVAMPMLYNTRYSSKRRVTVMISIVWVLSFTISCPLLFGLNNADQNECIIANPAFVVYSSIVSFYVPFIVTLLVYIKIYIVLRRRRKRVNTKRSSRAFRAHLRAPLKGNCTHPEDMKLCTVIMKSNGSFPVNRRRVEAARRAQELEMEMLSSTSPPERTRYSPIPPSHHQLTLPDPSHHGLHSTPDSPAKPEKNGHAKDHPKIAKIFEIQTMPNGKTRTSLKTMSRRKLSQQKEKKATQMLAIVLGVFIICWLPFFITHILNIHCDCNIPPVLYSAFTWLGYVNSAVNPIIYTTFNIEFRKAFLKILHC

Take `SCc1ccco1`: the Potency result in [1], in experiment [3], in [4], in experiment [5], in experiment [6] and in experiment [7] was “inactive” each time. In addition, the Potency entry in [8], in experiment [9], in experiment [10], in experiment [11], in [12] and in experiment [13] was “inactive” in each case. The Potency result in experiment [14], in [15] and in [16] was “inactive” in each case. The Potency in experiment [2] was 68.6 µM (active).

`CC(=O)C(Cl)(Cl)Cl`: the results for the Potency in experiment [1], in experiment [2] and in [17] were 16.6 µM (active), 20.9 µM (active) and 24.8 µM (active), respectively. In addition, the Potency entry in [3], in [4], in experiment [5], in experiment [6], in [7] and in experiment [18] was “inactive” in each case. Moreover, the Potency result in experiment [10], in [12], in experiment [15] and in experiment [16] was “inactive” each time.

On to `[Cl][Sn]([c]1ccccc1)([c]1ccccc1)[c]1ccccc1`, for which the Potency was 1.03 µM (active) in experiment [1]; 0.58 µM (active) in experiment [2]; 6.14 µM (active) in [7]; 6.14 µM (active) in experiment [8]; 10.4 µM (active) in experiment [10]; 7.3 µM (active) in [16]. Also, the activation is 2.74% [at 15.8 µM] in experiment [3]; 4.28% [at 11.8 µM] in experiment [4]; -5.37% [at 13.6 µM] in experiment [6]; 2.71% [at 15.8 µM] in [12]; 8.68% [at 19 µM] in experiment [15]. Further, the figures for the activity, negative = inhibition in experiment [9] and in experiment [11] were -29.3% [at 12.7 µM] and -4.75% [at 12.6 µM], respectively.

With `COc1cccc([C@@]2(O)CCCC[C@@H]2CN(C)C)c1`, the Potency entry in experiment [1], in experiment [2], in experiment [3], in experiment [4], in experiment [5] and in experiment [6] was “inactive” throughout. Also, the Potency result in experiment [8], in [18], in [13], in experiment [14], in experiment [19] and in experiment [15] was “inactive” each time. In [16], the Potency entry was “inactive”.

On to `CCN1CCCC1CNC(=O)C(O)(c1ccccc1)c1ccccc1` (stereo not drawn), for which the Potency result in experiment [1], in experiment [2], in experiment [3], in experiment [4], in [5] and in experiment [6] was “inactive” each time. The Potency result in experiment [8], in experiment [17], in experiment [18], in experiment [12], in [13] and in experiment [14] was “inactive” throughout. For the same molecule, the Potency entry in experiment [19] and in experiment [16] was “inactive” throughout. The values for the Potency in [10] and in experiment [11] were 2.68 µM (active) and 91.8 nM (active), respectively.

On to `CN(C)C(=O)Nc1cccc(OC(=O)NC(C)(C)C)c1`, for which the Potency entry in experiment [1], in experiment [2], in [3], in experiment [4], in experiment [5] and in experiment [7] was “inactive” in each case. Besides, the Potency entry in experiment [8], in experiment [17], in experiment [18], in experiment [10], in [12] and in [13] was “inactive” in each case. The Potency entry in experiment [14], in experiment [19], in experiment [15] and in experiment [16] was “inactive” throughout.

On to `Nc1ccc([N+](=O)[O-])cc1`, for which the figures for the Potency in [1], in experiment [2] and in experiment [17] were 61.1 µM (active), 24.3 µM (active) and 8.39 µM (active), respectively. For the same molecule, the Potency entry in experiment [3], in experiment [4], in experiment [5], in experiment [6], in experiment [12] and in experiment [19] was “inactive” each time. Besides, in experiment [16], the Potency entry was “inactive”.

Regarding `COC1CC(=C(c2cccs2)c2cccs2)C[N+](C)(C)C1` (stereo not drawn), the Potency entry in experiment [1], in experiment [20], in experiment [3], in experiment [4], in experiment [5] and in experiment [6] was “inactive” in each case. For the same molecule, the Potency entry in [7], in experiment [8], in [17], in experiment [18], in experiment [9] and in experiment [10] was “inactive” throughout. Also, the Potency entry in [12], in experiment [13], in [14] and in experiment [19] was “inactive” in each case.

These data come from PubChem BioAssay (Tox21).
